USP8 inh – human USP8 deubiquitinase inhibition; purified USP8, Ub-rhodamine cleavage fluorescence, 30 min; inhibition, % at 20 µM; 47,000 tested, 4.2% active; AID 1645853; P40818
UCHL1 inh – inhibitors of human UCHL1 deubiquitinase. 47,000 tested, 0.2% active. P09936. AID 1645859. inhibition, % at 20 µM. purified UCHL1, Ub-rhodamine cleavage fluorescence
USP30 inh – blocks human USP30 ubiquitin-rhodamine cleavage; Q70CQ3; purified USP30, Ub-rhodamine cleavage fluorescence; inhibition, % at 25 µM; 47,000 tested, 5.3% active
USP17 block – inhibitors of human USP17 deubiquitinase | A8MUK1 | purified USP17, Ub-rhodamine cleavage fluorescence, 3 h | inhibition, % at 50 µM | 47,000 tested, 6.5% active | AID 1645855
USP10 block – blocks human USP10 ubiquitin-rhodamine cleavage. Q14694. purified USP10, Ub-rhodamine fluorescence, 60 min. inhibition, % at 20 µM. 47,000 tested, 1.1% active. AID 1645856
Target sequence (Q14694 whole entry, looked up): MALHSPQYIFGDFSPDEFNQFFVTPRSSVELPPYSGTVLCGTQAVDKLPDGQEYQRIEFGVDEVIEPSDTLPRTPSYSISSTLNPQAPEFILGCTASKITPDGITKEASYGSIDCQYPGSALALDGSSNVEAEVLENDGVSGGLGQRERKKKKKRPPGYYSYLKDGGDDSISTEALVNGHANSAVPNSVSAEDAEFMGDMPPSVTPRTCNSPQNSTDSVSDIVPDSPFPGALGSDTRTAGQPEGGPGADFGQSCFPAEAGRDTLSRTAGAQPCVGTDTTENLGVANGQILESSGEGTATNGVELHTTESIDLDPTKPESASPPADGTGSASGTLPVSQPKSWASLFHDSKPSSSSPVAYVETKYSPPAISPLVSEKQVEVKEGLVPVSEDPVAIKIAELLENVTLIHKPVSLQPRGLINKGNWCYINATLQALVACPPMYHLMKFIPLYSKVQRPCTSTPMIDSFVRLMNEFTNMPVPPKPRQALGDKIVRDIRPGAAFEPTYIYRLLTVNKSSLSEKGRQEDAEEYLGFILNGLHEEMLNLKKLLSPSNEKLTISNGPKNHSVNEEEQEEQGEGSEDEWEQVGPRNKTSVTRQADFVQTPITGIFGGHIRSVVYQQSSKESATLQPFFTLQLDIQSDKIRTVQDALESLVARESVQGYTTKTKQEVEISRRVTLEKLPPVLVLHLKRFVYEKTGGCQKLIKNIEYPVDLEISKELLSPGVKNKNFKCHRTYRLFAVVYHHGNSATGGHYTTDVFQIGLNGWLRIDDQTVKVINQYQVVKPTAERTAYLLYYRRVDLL
USP7 inh – human USP7 deubiquitinase inhibition. purified USP7, Ub-rhodamine cleavage fluorescence. inhibition, % at 20 µM. 47,000 tested, 0.3% active. AID 1645854
Numbers without * were called inactive. Only some compounds are listed: those with a hit (about 13% of all), similar ones and a draw of the others. Rule as the data show it: active = inhibition above about 30%; inactive = the rest.

`O=C(COc1ccc(Cl)cc1)N1CCc2cc3ccccc3nc21` gave USP8 inh -12, UCHL1 inh 0, USP30 inh -14, USP17 block 65*, USP10 block -5 and USP7 inh -2.
For Cc1ccc(CN2Cc3cc4ccccc4nc3OC2=O)o1 the results were USP8 inh 12, UCHL1 inh 3, USP30 inh 13, USP17 block 42*, USP10 block 0 and USP7 inh 13.
Screening c1cc(N2CCOCC2)ccc1-c1csc(-c2ccc3c(c2)OCCO3)n1 returned USP8 inh 4, UCHL1 inh 2, USP30 inh -35, USP17 block 40*, USP10 block -4 and USP7 inh -3.
`O=C(Nc1ccc(N2CCN(Cc3ccccc3)C2=O)nc1)C1CCC1` gave USP8 inh 19, UCHL1 inh 1, USP30 inh 17, USP17 block 9, USP10 block 3 and USP7 inh 3.
For CN1CCN(CCNC(=O)c2cc3cn(C4CCCC4)cc3s2)CC1 the results were USP8 inh -9, UCHL1 inh 0, USP30 inh -24, USP17 block 3, USP10 block -4 and USP7 inh -5.
Screening Cc1cc(C(F)(F)F)n2nc(C3CCN(C(=O)c4cnn(C)c4C)C3)cc2n1 (configuration not stated) returned USP8 inh 92*, UCHL1 inh 1, USP30 inh -44, USP17 block 50*, USP10 block -3 and USP7 inh -5.
For Cc1cc(C)c(COc2ccc3c(c2C)OC(C)(C)CC3=O)c(C)c1 the results were USP8 inh 20, UCHL1 inh 8, USP30 inh 30*, USP17 block 21, USP10 block 8 and USP7 inh 18.
CS(=O)(=O)NCC(=O)N1CCCC2(C/C=C/Cc3ccccc3OCC(=O)NC2)C1 (configuration not stated) was read as USP8 inh 18, UCHL1 inh 0, USP30 inh 19, USP17 block 7, USP10 block -4 and USP7 inh 3.
Screening Cc1ccc(C(=O)NCc2ccc(C(=O)Nc3ccc(C)c(C)c3)o2)cc1 returned USP8 inh -15, UCHL1 inh -1, USP30 inh 42*, USP17 block 54*, USP10 block 1 and USP7 inh 0.
O=c1oc2c3c(c(Cl)cc2c2c1CCCC2)OCN(CCc1ccc(F)cc1)C3 was read as USP8 inh 41*, UCHL1 inh -4, USP30 inh 4, USP17 block 43*, USP10 block -3 and USP7 inh 3.
`COc1ccc(-c2cc(-c3ccc(F)cc3)[nH]c(=O)c2C#N)cc1` gave USP8 inh 58*, UCHL1 inh -4, USP30 inh 79*, USP10 block 40* and USP7 inh 4.
For CCOC(=O)c1c(N)n(CC(C)NC(=O)C2CC2)c2nc3ccccc3nc12 (configuration not stated) the results were USP8 inh 25, UCHL1 inh 2, USP30 inh -40, USP17 block 30*, USP10 block -1 and USP7 inh 1.
O=C(Nc1ccccc1Oc1ccccc1)C(c1ccccc1)c1ccccc1 was read as USP8 inh 23, UCHL1 inh 8, USP30 inh 37*, USP17 block 23, USP10 block 14 and USP7 inh 11.
`O=C(COc1ccccc1F)N1CCC(Cc2ccccc2)CC1` gave USP8 inh 1, UCHL1 inh 2, USP30 inh 17, USP17 block 13, USP10 block 0 and USP7 inh -7.
`COc1ccc(NC(=O)C2CCCN(S(=O)(=O)N3CCCCCC3)C2)cc1` (configuration not stated) gave USP8 inh 18, UCHL1 inh 0, USP30 inh 6, USP17 block 51*, USP10 block 1 and USP7 inh 0.
`COc1ccc(C(CC(=O)NCc2cccc(OC)c2)n2cccc2)cc1` (configuration not stated) gave USP8 inh -2, UCHL1 inh 0, USP30 inh 11, USP17 block 38*, USP10 block 0 and USP7 inh -4.
C[C@@H]1CC[C@H]2C(C)(C)[C@H](O)[C@@H](O)C[C@]2(C)[C@@]12Cc1c(O)cc3c(c1O2)CNC3=O was read as USP8 inh 6, UCHL1 inh 3, USP30 inh 3, USP17 block -5, USP10 block 8 and USP7 inh 7.
Cc1ccc2c(c1)-c1onc(C(=O)NCCc3c[nH]c4ccccc34)c1CO2 was read as USP8 inh -14, UCHL1 inh 1, USP30 inh -37, USP17 block 33*, USP10 block -1 and USP7 inh 6.
For CC(C)(C)c1cc(C[C@@H]2C[C@H](NC(=O)N3CCOCC3)C2(C)C)no1 the results were USP8 inh 23, UCHL1 inh 3, USP30 inh 69*, USP17 block 39*, USP10 block 1 and USP7 inh 4.
`O=C1NCc2ccccc2CC12CCN(Cc1cccc(F)c1F)C2` (configuration not stated) gave USP8 inh -6, UCHL1 inh -5, USP30 inh -67, USP17 block -20, USP10 block -8 and USP7 inh -13.
Cn1c(=O)c2c(C(=O)Nc3ccc(Cl)cc3)cc(=O)n(C)c2n(C)c1=O was read as USP8 inh -13, UCHL1 inh -6, USP30 inh -40, USP17 block -10, USP10 block -8 and USP7 inh -3.
For COc1cccc(C2c3[nH]c4ccccc4c3C[C@@H]3C(=O)N(CCCN4CCOCC4)CC(=O)N23)c1 (some centres not stated) the results were USP8 inh -27, UCHL1 inh 0, USP30 inh 37*, USP17 block -17, USP10 block -7 and USP7 inh -3.
For Cc1ccccc1Cn1cc(SCC(=O)Nc2ccc(F)cc2)c2ccccc21 the results were USP8 inh -8, UCHL1 inh 2, USP30 inh 9, USP17 block -3, USP10 block 10 and USP7 inh 4.
`O=c1[nH]c(C2CCN(S(=O)(=O)c3ccc(S(=O)(=O)NC4CCCCC4)cc3)CC2)nc2c1nnn2Cc1c(F)cccc1Cl` gave USP8 inh 24, UCHL1 inh 6, USP30 inh 59*, USP17 block 17, USP10 block 45* and USP7 inh 15.
COC(=O)c1cccnc1-n1c(=O)c2cccnc2n(CC(=O)Nc2ccccc2C(F)(F)F)c1=O was read as USP8 inh 4, UCHL1 inh 0, USP30 inh 0, USP17 block 1, USP10 block -3 and USP7 inh -2.

Compound activity deposited in PubChem BioAssay by Buhrlage Lab, Dana-Farber Cancer Institute and Novartis Institutes for BioMedical Research (Cambridge, Mass).
